# Reference: the supplement of paper PMC8728848
# Shown is part of a subset that was picked to be rich in the strongest signals.
# B1: FliD (Clostridium difficile) (protein)
# chain: MSSISPVRVTGLSGNFDMEGIIEASMIRDKEKVNKAKQDQQIVKWKQEIYRDIIKESKNLYDKYLNGDSPNSITNKKAYSATRITSSDESIIVAKGSAGAEKINYQFAVSQMAEPAKVTIKLNSSDPIVQQFPPNASGASSLNIGGVNIPISEQDTTSTIVSKINSLCADNDIRASYSEMTGELIISRKQTGSSSDIDLKVIGNDSLAGQIASDNGITFTTDASGTKSAVVYGKNLEADVTDDQGRVTHISKEQNSFKIDNIDYNVNSKGSAKLVSVTDTEEATKNMKAFVDDYNALMDKVYGLVTTKKSKDYPPLTDEQKDDMTTEEIEKWEKKAKEGILRNDDELRAFVEDIQSMFFGDADTIIALRKLGISEHENYNKKGQISFNADTFSKALIDDSDKVYKALAGYSSNYDDKGMFEKLKKIVFEYSGSSASKLTKKAGMENSSSASQNVYSKQIAEQERNISRLVEKMNDKEKRLYAKYSALESLLNKYSSQMNYFSQAQGN
# Columns and labels:
# Test in all cases: glycan array binding signal (z-score within array); higher = stronger binding
# Settings in all cases: glycan notation: IUPAC condensed, linker removed
# [1] = target: Fuc(a1-2)Gal(b1-3)[Fuc(a1-4)]GlcNAc(b1-2)Man(a1-3)[Fuc(a1-2)Gal(b1-3)[Fuc(a1-4)]GlcNAc(b1-2)Man(a1-6)]Man(b1-4)GlcNAc(b1-4)[Fuc(a1-6)]GlcNAc(b1-4)[Fuc(a1-6)]GlcNAc
# Method in brief: (§1)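 The binding signal is a Z-score computed within each array. Data were drawn from 3228 arrays in the Consortium for Functional Glycomics database, restricted to those with a known protein sequence. Scores were averaged over arrays of the same protein sequence at different concentrations or buffers, and over linkers, and negative values can be taken as non-binding.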
# [2] = target: Fuc(a1-2)Gal(b1-4)[Fuc(a1-3)]GlcNAc(b1-2)Man(a1-3)[Fuc(a1-2)Gal(b1-4)[Fuc(a1-3)]GlcNAc(b1-2)Man(a1-6)]Man(b1-4)GlcNAc(b1-4)[Fuc(a1-6)]GlcNAc
# Method in brief: as §1
# [3] = target: Fuc(a1-2)[Gal(a1-3)]Gal(b1-3)GlcNAc
# Method in brief: as §1
# [4] = target: Fuc(a1-2)[GalNAc(a1-3)]Gal(b1-4)GlcNAc
# Method in brief: as §1
# [5] = target: Fuc(a1-3)[Gal(b1-4)]GlcNAc(b1-2)Man(a1-3)[Fuc(a1-3)[Gal(b1-4)]GlcNAc(b1-2)Man(a1-6)]Man(b1-4)GlcNAc(b1-4)GlcNAc
# Method in brief: as §1
# [6] = target: Gal(a1-3)Gal(b1-3)GlcNAc
# Method in brief: as §1
# [7] = target: Gal(a1-3)Gal(b1-4)GlcNAc(b1-2)Man
# Method in brief: as §1
# [8] = target: Gal(a1-4)Gal(b1-4)GlcNAc
# Method in brief: as §1
# [9] = target: Gal(a1-4)GlcNAc
# Method in brief: as §1
# [10] = target: Gal(b1-2)Gal
# Method in brief: as §1
# [11] = target: Gal(b1-3)Gal
# Method in brief: as §1
# [12] = target: Gal(b1-3)Gal(b1-4)GlcNAc
# Method in brief: as §1
# [13] = target: Gal(b1-3)GlcNAc(a1-6)Gal(b1-4)GlcNAc
# Method in brief: as §1
# [14] = target: Gal(b1-3)GlcNAc(b1-2)Man(a1-3)[Gal(b1-3)GlcNAc(b1-2)Man(a1-6)]Man(b1-4)GlcNAc(b1-4)[Fuc(a1-6)]GlcNAc
# Method in brief: as §1
# [15] = target: Gal(b1-3)GlcNAc(b1-6)Gal(b1-4)GlcNAc
# Method in brief: as §1
# [16] = target: Gal(b1-4)GlcNAc(b1-2)Man(a1-6)Man(b1-4)GlcNAc(b1-4)GlcNAc
# Method in brief: as §1
# [17] = target: Gal(b1-4)GlcNAc(b1-2)[Gal(b1-4)GlcNAc(b1-4)]Man(a1-3)[Gal(b1-4)GlcNAc(b1-2)Man(a1-6)]Man(b1-4)GlcNAc(b1-4)GlcNAc
# Method in brief: as §1
# [18] = target: Gal(b1-4)GlcNAc(b1-2)[Gal(b1-4)GlcNAc(b1-6)]Man(a1-6)[Gal(b1-4)GlcNAc(b1-2)Man(a1-3)]Man(b1-4)GlcNAc(b1-4)[Fuc(a1-6)]GlcNAc
# Method in brief: as §1
# [19] = target: Gal(b1-4)GlcNAc(b1-3)Gal(b1-3)GlcNAc
# Method in brief: as §1
# [20] = target: Gal(b1-4)GlcNAc(b1-3)Gal(b1-4)GlcNAc(b1-2)Man(a1-3)[Gal(b1-4)GlcNAc(b1-3)Gal(b1-4)GlcNAc(b1-2)Man(a1-6)]Man(b1-4)GlcNAc(b1-4)[Fuc(a1-6)]GlcNAc
# Method in brief: as §1
# [21] = target: Gal(b1-4)GlcNAc(b1-3)Gal(b1-4)GlcNAc(b1-3)Gal(b1-4)GlcNAc(b1-3)Gal(b1-4)GlcNAc(b1-2)Man(a1-3)[Gal(b1-4)GlcNAc(b1-3)Gal(b1-4)GlcNAc(b1-3)Gal(b1-4)GlcNAc(b1-3)Gal(b1-4)GlcNAc(b1-2)Man(a1-6)]Man(b1-4)GlcNAc(b1-4)[Fuc(a1-6)]GlcNAc
# Method in brief: as §1
# [22] = target: Gal(b1-4)GlcNAc(b1-3)Gal(b1-4)GlcNAc(b1-3)Gal(b1-4)GlcNAc(b1-3)Gal(b1-4)GlcNAc(b1-3)Gal(b1-4)GlcNAc(b1-2)Man(a1-3)[Gal(b1-4)GlcNAc(b1-3)Gal(b1-4)GlcNAc(b1-3)Gal(b1-4)GlcNAc(b1-3)Gal(b1-4)GlcNAc(b1-3)Gal(b1-4)GlcNAc(b1-2)Man(a1-6)]Man(b1-4)GlcNAc(b1-4)GlcNAc
# Method in brief: as §1
# [23] = target: Gal3S(b1-3)GalNAc
# Method in brief: as §1
# [24] = target: Gal3S(b1-4)Glc
# Method in brief: as §1
# [25] = target: Gal3S(b1-4)Glc6S
# Method in brief: as §1
# [26] = target: Gal3S6S(b1-4)GlcNAc
# Method in brief: as §1
# [27] = target: Glc(a1-4)Glc
# Method in brief: as §1
# [28] = target: GlcNAc(b1-3)Fuc
# Method in brief: as §1
# [29] = target: GlcNAc(b1-4)Gal(b1-4)GlcNAc
# Method in brief: as §1
# [30] = target: Kdn(a2-3)Gal(b1-4)Glc
# Method in brief: as §1
binder,measurement,setting,value
B1,glycan array binding signal (z-score),[1],-0.156
same,glycan array binding signal (z-score),[2],-0.162
same,glycan array binding signal (z-score),[3],1.88
same,glycan array binding signal (z-score),[4],-0.235
same,glycan array binding signal (z-score),[5],-0.161
same,glycan array binding signal (z-score),[6],12.1
same,glycan array binding signal (z-score),[7],-0.211
same,glycan array binding signal (z-score),[8],-0.161
same,glycan array binding signal (z-score),[9],1.22
same,glycan array binding signal (z-score),[10],1.49
same,glycan array binding signal (z-score),[11],-0.262
same,glycan array binding signal (z-score),[12],-0.236
same,glycan array binding signal (z-score),[13],-0.181
same,glycan array binding signal (z-score),[14],-0.117
same,glycan array binding signal (z-score),[15],0.007
same,glycan array binding signal (z-score),[16],-0.233
same,glycan array binding signal (z-score),[17],-0.254
same,glycan array binding signal (z-score),[18],-0.222
same,glycan array binding signal (z-score),[19],-0.084
same,glycan array binding signal (z-score),[20],1.44
same,glycan array binding signal (z-score),[21],1.2
same,glycan array binding signal (z-score),[22],-0.072
same,glycan array binding signal (z-score),[23],0.678
same,glycan array binding signal (z-score),[24],3.41
same,glycan array binding signal (z-score),[25],1.24
same,glycan array binding signal (z-score),[26],-0.201
same,glycan array binding signal (z-score),[27],-0.054
same,glycan array binding signal (z-score),[28],-0.089
same,glycan array binding signal (z-score),[29],-0.232
same,glycan array binding signal (z-score),[30],-0.172
